Assay results reported in ChEMBL document CHEMBL3988442, “University of Dundee, Small-Polar-MMV Screening Library” (2021).
In all, about 48,000 compounds went through this assay and about 13,000 (27%) showed an effect of 50% or more. This is one part of the list.

test system: Wolbachia pipientis; assay: Anti-Wolbachia Cell-Based Screen; type: functional; set-up: scale not given: in the data most compounds retested in dose-response had high values; details: 5 µM

First: Cc1cc(C)n(CC(C)NCc2cnc3c(C)cccn23)n1 (configuration not stated)
Second: Cc1cc(C)n(C(=O)Cn2nc(C)c(I)c2C)n1
The “Percent Effect” value of the first is lower: -11.8% for the first, 66.77% for the second.

First: COCCSc1ccc(C(C)NC(=O)Nc2cn[nH]c2)cc1 (configuration not stated)
Second: CC(NC(=O)NCc1ccccn1)c1ccc2c(c1)CCC(=O)N2 (configuration not stated)
The “Percent Effect” value of the first is lower: -2.849% for the first, 101% for the second.

Going from COc1cc(NCC(=O)NC(C)(C#N)C(C)C)cc(OC)c1OC (configuration not stated) to COc1ccc(OCC(=O)NC(C)c2ccccc2)c(C(=O)O)c1 (configuration not stated), the “Percent Effect” value rises from -11.73% to -7.994%.

First: CSc1ccsc1C(=O)NCCNC(=O)C1CC1
Second: CSc1ccsc1C(=O)NC(C)c1ccc2c(c1)CCC(=O)N2 (configuration not stated)
The “Percent Effect” value of the first is higher: -5.162% for the first, -17.83% for the second.

Compared with Cn1cc(-c2ncc3c(c2C(=O)O)CCN(Cc2ccco2)C3)cn1.O=C(O)C(F)(F)F, Cn1cc(-c2ncc3c(c2C(=O)O)CCN(Cc2ccccn2)C3)cn1.O=C(O)C(F)(F)F.O=C(O)C(F)(F)F is higher in “Percent Effect” value: 100.1% for the first, 106.1% for the second.

Compared with O=C(O)C(F)(F)F.O=C(O)C(F)(F)F.O=C(O)c1c(-c2cncnc2)ncc2c1CCN(Cc1ccco1)C2, O=C(O)C(F)(F)F.O=C(O)C(F)(F)F.O=C(O)C(F)(F)F.O=C(O)c1c(-c2cncnc2)ncc2c1CCN(Cc1cccnc1)C2 is lower in “Percent Effect” value: 112.5% for the first, 96.39% for the second.

Going from O=C(O)C(F)(F)F.O=C(O)C(F)(F)F.O=C(O)c1cc2c(nc1-c1ccoc1)CCN(Cc1ccco1)CC2 to Cn1cc(CN2CCc3c(cnc(-c4ccccc4)c3C(=O)O)C2)cn1.O=C(O)C(F)(F)F.O=C(O)C(F)(F)F, the “Percent Effect” value falls from 4.884% to -3.13%.

Going from Cn1nccc1-c1ncc2c(c1C(=O)O)CCN(Cc1ccncc1)C2.O=C(O)C(F)(F)F.O=C(O)C(F)(F)F to Cn1nccc1-c1ncc2c(c1C(=O)O)CCN(Cc1cccnc1)C2.O=C(O)C(F)(F)F.O=C(O)C(F)(F)F, the “Percent Effect” value rises from -6.643% to -4.341%.

Compared with O=C(O)c1c(-c2ccncc2)ncc2c1CCN(Cc1ccco1)C2, Cn1nccc1-c1ncc2c(c1C(=O)O)CCN(Cc1ccccc1)C2.O=C(O)C(F)(F)F.O=C(O)C(F)(F)F.O=C(O)C(F)(F)F is lower in “Percent Effect” value: 103.7% for the first, -10.76% for the second.

Compared with Cn1cc(C(=O)NCc2cn3c(n2)CN(Cc2ccccn2)CC3)cn1.O=C(O)C(F)(F)F.O=C(O)C(F)(F)F, O=C(O)C(F)(F)F.O=C(O)C(F)(F)F.c1cc(CN2CCc3ncnc(C4CCOC4)c3CC2)ccn1 (configuration not stated) is lower in “Percent Effect” value: 1.361% for the first, 0.007603% for the second.

First: Nc1cc(-c2cccc3ccnn23)ccn1
Second: Nc1ccc(-c2ccc(F)cc2Cl)cn1
The “Percent Effect” value of the first is higher: -7.377% for the first, -14.84% for the second.

First: O=C(COC1CCCC1)NC(C(=O)Nc1cc[nH]n1)c1ccccc1 (configuration not stated)
Second: O=C(CN1CCCS1(=O)=O)Nc1ccc(OC2CCCC2)cc1
The “Percent Effect” value of the first is lower: -15.76% for the first, -0.8772% for the second.

Compared with O=C(NCc1nc(C2CCCCC2)no1)C1CC(=O)N(C2CC2)C1 (configuration not stated), CCN1CC(C(=O)NCc2nc(C3CCCCC3)no2)CC1=O (configuration not stated) is lower in “Percent Effect” value: -21.27% for the first, -30.34% for the second.

Going from CN1CCN(C(=O)c2cn(-c3ccc(C(F)(F)F)cn3)nn2)CC1 to CN1CCCN(C(=O)c2cnc(C(C)(C)C)nc2O)CC1, the “Percent Effect” value falls from -7.593% to -12.59%.

First: Cc1cc(-n2cccn2)ccc1CN1C[C@@H](CN(C)C)[C@@H](CO)C1
Second: Cc1cccnc1CN1CCN(C(=O)CCn2ccc(=O)[nH]c2=O)CC1
The “Percent Effect” value of the first is higher: 14.35% for the first, -10.51% for the second.

First: Cc1ccc(C2(O)CCN(C(=O)CCn3ccc(=O)[nH]c3=O)CC2)nc1
Second: Cc1ccc(C2(O)CCN(C(=O)Cn3cc(C)c(=O)[nH]c3=O)CC2)nc1
The “Percent Effect” value of the first is lower: 97.51% for the first, 116.3% for the second.

Compared with Cc1cccc(=O)n1CCC(=O)N(C)Cc1cccc2ncccc12, Cc1cn(CC(=O)N(C)Cc2cccc3ncccc23)c(=O)[nH]c1=O is lower in “Percent Effect” value: -4.376% for the first, -19.07% for the second.

Going from COC1CCN(C(=O)CCn2ccc(=O)[nH]c2=O)CC1 to COC1CCN(C(=O)Cn2nc(C)cc2C)CC1, the “Percent Effect” value falls from -8.705% to -14.02%.

Compared with COC(=O)C1CCN(CC2(c3ccc(C)cn3)CCNCC2)CC1, Cc1ccc(C2(O)CCN(C(=O)CCn3c(C)cccc3=O)CC2)nc1 is higher in “Percent Effect” value: -5.791% for the first, 106.7% for the second.

First: CSCc1ccc(N2CCC(C(O)Cc3ccccc3)CC2)nc1 (configuration not stated)
Second: O=C(c1cnccn1)N1CCN(Cc2csc(-c3ccccc3)n2)CC1
The “Percent Effect” value of the first is higher: 26.16% for the first, 5.031% for the second.

First: Cc1ccc(Oc2ncccc2CNC2CCSCC2)cn1
Second: O=C1CCCc2cc(S(=O)(=O)NCc3ccccn3)ccc2N1
The “Percent Effect” value of the first is lower: -8.046% for the first, -1.258% for the second.

Going from Cc1ccc(C(O)CNC(=O)NCc2nc(C)cs2)cc1 (configuration not stated) to Cc1csc(CNC(=O)NCC(O)c2ccc(F)cc2)n1 (configuration not stated), the “Percent Effect” value rises from -27.45% to 8.268%.

Compared with CC(NC(=O)NCc1cccs1)c1ccc2c(c1)CCC(=O)N2 (configuration not stated), Cc1ccsc1CNC(=O)NC(C)c1ccc2c(c1)CCC(=O)N2 (configuration not stated) is lower in “Percent Effect” value: 122.7% for the first, 96.96% for the second.

Going from Cc1ccsc1C(=O)NC(C)c1ccc2c(c1)CCC(=O)N2 (configuration not stated) to Cc1csc(CNC(=O)NC(C)c2ccc3c(c2)CCC(=O)N3)n1 (configuration not stated), the “Percent Effect” value rises from -2.921% to 108.8%.

Compared with CC(NC(=O)NCc1cc[nH]n1)c1ccc2c(c1)CCC(=O)N2 (configuration not stated), CC(NC(=O)NCCS(C)(=O)=O)c1ccc2c(c1)CCC(=O)N2 (configuration not stated) is higher in “Percent Effect” value: -0.03999% for the first, 98.04% for the second.

First: CC(NC(=O)N(C)Cc1ccsc1)c1ccc2c(c1)CCC(=O)N2 (configuration not stated)
Second: CC(NC(=O)NCCCN(C)C)c1ccc2c(c1)CCC(=O)N2 (configuration not stated)
The “Percent Effect” value of the first is lower: -10.24% for the first, 1.464% for the second.

Going from CCCOc1ccc(CN)c(OC(F)F)c1 to Cc1nnc(CSc2ccc(C(F)(F)F)cn2)o1, the “Percent Effect” value falls from 2.024% to -11.49%.

Compared with CC(C(=O)NCc1ccnc(N2CCN(C)CC2)c1)n1cccn1 (configuration not stated), Cc1nc(N2CCN(C)CC2)ncc1C(=O)N1CCCCC1 is higher in “Percent Effect” value: -2.51% for the first, 123.3% for the second.

Going from O=C(c1ccc(Cn2cc(Br)cn2)cc1)N1CCCC1 to CN1CCCN(C(=O)c2cnc(Cc3c(Cl)cccc3Cl)nc2O)CC1, the “Percent Effect” value falls from 26.22% to 6.628%.

Compared with CN(C)C[C@@H]1CCC[C@@H]2CN(c3nccc(C(F)(F)F)n3)C[C@@H]21.O=C(O)C(F)(F)F, Cn1cccc1CN1CCC2(CC1)CCN(C(=O)c1cnccn1)CC2.O=C(O)C(F)(F)F is higher in “Percent Effect” value: -9.332% for the first, 3.989% for the second.

First: CC(NC(=O)NCCCn1ccnc1)c1ccc2c(c1)CCC(=O)N2 (configuration not stated)
Second: CC(=O)N1Cc2nc(C(=O)NCCc3cccnc3)oc2C1
The “Percent Effect” value of the first is higher: -10.33% for the first, -18.72% for the second.

Compared with CCCn1[nH]cc/c1=N\C(=O)CN1CCCC1Cn1cc(C)cn1 (configuration not stated), Cc1nn(CC(=O)N2CCCC2Cn2cccn2)c(C)c1Cl (configuration not stated) is higher in “Percent Effect” value: -13.34% for the first, -2.085% for the second.

First: O=C(c1cnccn1)N1CCC2(CCCN(Cc3ccoc3)C2)C1 (configuration not stated)
Second: O=C(c1cnccn1)N1CCC2(CCN(Cc3ccsc3)C2)CC1
The “Percent Effect” value of the first is lower: 7.611% for the first, 113.3% for the second.

First: O=C(c1cnccn1)N1CCC2(CCN(Cc3ccsc3)CC2)CC1
Second: Cc1nc(N2CCN(C)CC2)ncc1C(=O)N1CCC(O)(CO)CC1
The “Percent Effect” value of the first is higher: 105.9% for the first, -3.993% for the second.

Compared with NC(=O)C1=NC2=NS(=O)(=O)c3ccccc3N2N1Cc1ccc(Cl)cc1, Cc1ccccc1CN(C)C(=O)c1ccoc1 is lower in “Percent Effect” value: 1.46% for the first, -7.893% for the second.

First: CC(C)(CNc1cc(F)ccc1F)S(C)(=O)=O
Second: CSCC(C)N(C)S(=O)(=O)c1ccc(Cl)cc1C#N (configuration not stated)
The “Percent Effect” value of the first is lower: -17.31% for the first, -5.71% for the second.

First: CC(=O)N1CCC(N2CCN3C(=O)N(Cc4ccccn4)C[C@H]3C2)CC1
Second: Cc1ncc(CC(=O)N2CCCCC2CCN2CCCC2)c(=O)[nH]1 (configuration not stated)
The “Percent Effect” value of the first is higher: -4.667% for the first, -18.36% for the second.

Going from Cc1cc(C(=O)O)ccc1NS(=O)(=O)c1c(C)nn(C(C)C)c1C to CC(C)(C)NS(=O)(=O)c1ccc(NC(=O)C2CC2)cc1, the “Percent Effect” value falls from -9.87% to -16.45%.

Compared with CC[C@H]1COCCN1C(=O)c1cnc(N2CCN(C)CC2)nc1C, Cc1nc(N2CCN(C)CC2)ncc1C(=O)N1CCN(C)CC1 is higher in “Percent Effect” value: -29.22% for the first, 120.1% for the second.

Compared with Cc1nc(N2CCCCC2)ncc1-c1cc(O)[nH]n1, Cc1nc(N2CCN(C)CC2)ncc1C(=O)N1CCCCCC1 is higher in “Percent Effect” value: 24.53% for the first, 100.3% for the second.

First: Cc1nc(N2CCN(C)CC2)ncc1C(=O)N1CC(C)(C)C(C)(O)C1 (configuration not stated)
Second: Cc1nnc(CN(C)CC2(O)CCCN(CCC3CCCCC3)C2=O)o1 (configuration not stated)
The “Percent Effect” value of the first is higher: -4.468% for the first, -32.48% for the second.

Compared with COCc1c(Br)cccc1NC(=O)CC(F)(F)F, COCCc1noc(-c2ccc(=O)[nH]c2)n1 is lower in “Percent Effect” value: -8.675% for the first, -16.05% for the second.

Going from CC(C)(O)c1cc(CC2(NCC3CCCCC3)COC2)no1 to Cc1cc(CN(C)CC2CCCCC2)no1, the “Percent Effect” value rises from -2.979% to -1.2%.

Going from O=C(c1n[nH]c2ccccc12)N1CCCC1c1noc(C2CC2)n1 (configuration not stated) to CN(Cc1ccccc1CN1CCCC1)C(=O)c1c(O)cccc1O, the “Percent Effect” value rises from -5.823% to -3.98%.

First: Cc1cc(C)n(CC(=O)N2CCC(NS(C)(=O)=O)CC2)n1
Second: Cc1nn(CC(=O)N2CCCCC2Cn2cccn2)c(C)c1Cl (configuration not stated)
The “Percent Effect” value of the first is lower: -12.4% for the first, -2.313% for the second.

Compared with Cc1nn(CC(=O)n2cccn2)c(C)c1I, CCN(CC1CCOC1)C(=O)c1nc(-c2ccco2)sc1C (configuration not stated) is lower in “Percent Effect” value: 112.6% for the first, 14.29% for the second.

Compared with CN(C)Cc1ccccc1CN(C)C(=O)c1ccoc1, CCN(CC1CCOC1)C(=O)c1ccc(COc2ccccc2C#N)o1 (configuration not stated) is lower in “Percent Effect” value: 83.07% for the first, 0.9785% for the second.

First: CCN(CC1CCOCC1)C(=O)CCNC(=O)c1ccccc1F
Second: CCN(CC1CCOC1)C(=O)c1ccccc1NS(=O)(=O)CC (configuration not stated)
The “Percent Effect” value of the first is lower: -3.146% for the first, 0.4037% for the second.

First: CCN(CC1CCOC1)C(=O)c1ccccc1S(C)(=O)=O (configuration not stated)
Second: CCN(CC1CCOC1)C(=O)c1ccccc1S(=O)(=O)CC (configuration not stated)
The “Percent Effect” value of the first is lower: 84.82% for the first, 111.1% for the second.

Compared with CCc1nc(CN(C)CC2CCN(CCO)CC2)no1, CCc1nnc(CN(C)CC2CCCCC2)o1 is higher in “Percent Effect” value: -13.45% for the first, 93.73% for the second.

Going from CCc1nnc(CN(C)C[C@@H]2CCCN3CCCC[C@H]23)o1 to Cc1nnc(CN(C)CC2CCCCC2)o1, the “Percent Effect” value rises from -11.52% to 96.6%.
